{
  "source": "ChEMBL document CHEMBL5308541",
  "about": "“MAIP: An Open-Source Tool to Enrich High-Throughput Screening Output and Identify Novel, Druglike Molecules with Antimalarial Activity” (ACS Med Chem Lett, 2023)",
  "note": "Screen size: about 4,800 compounds; about 410 (8.5%) showed an effect of 50% or more. Only a selection was taken, and strong results are over-represented in it overall.",
  "data": [
    {"system": "Plasmodium falciparum", "assay": "Confirmatory screen in NF54 pLDH assay, in single point, at 2uM, 72h", "type": "functional, Erythrocyte", "conditions": "timepoint 72 hour", "units": {"% Inhibition": "%"}, "values": [
      {"smiles": "Fc1ccc(N2CC[C@H](CN3CCC(c4c[nH]c5ccccc45)(c4c[nH]c5ccccc45)CC3)C2)cc1", "% Inhibition": 102},
      {"smiles": "CN1C2CCC1CC(OC(=O)C1CCC(C(=O)OC3CC4CCC(C3)N4C)(c3ccccc3)c3ccccc31)C2", "note": "(stereo unspecified)", "% Inhibition": 63},
      {"smiles": "O[C@@H](CNCc1ccc2c(c1)CCO2)c1ccc(F)c(F)c1", "% Inhibition": 74},
      {"smiles": "CN1CCC(N(C)c2ccccc2CNC[C@@H](O)c2cccc(Cl)c2)CC1", "% Inhibition": 17},
      {"smiles": "CC(C)(C)c1ccc(CNC[C@H](O)c2ccc(F)cc2F)cc1", "% Inhibition": 91},
      {"smiles": "CN1CCN(c2ccc(C(F)(F)F)cc2NCc2cnc[nH]2)CC1", "% Inhibition": 92},
      {"smiles": "COc1ccc(CCNCc2ccc3[nH]cnc3c2)c(Cl)c1", "% Inhibition": 48},
      {"smiles": "CCN(C(C)=O)c1nc(CN2CC=C(c3c[nH]c4cc(F)ccc34)CC2)cs1", "% Inhibition": 20},
      {"smiles": "CN(C)CC12CNCC1CN(c1ccnc3cc(Cl)ccc13)C2", "note": "(stereo unspecified)", "% Inhibition": 97},
      {"smiles": "Oc1ccc(C2=CCN(Cc3cccc4[nH]ccc34)CC2)cc1", "% Inhibition": 38},
      {"smiles": "CCCOc1cncc(-c2ccc3c(c2)CNCC3)c1", "% Inhibition": 8}
    ]}
  ]
}
